Test results: the supplement of paper PMC6555819

The sequences below were run on PPARg:RXRa 30nM:10nM, anti-RXR (NR concentration 30 nM, RXRa partner concentration 10 nM) (assay: PBM binding z-score (relative to random genomic background probes); higher = stronger binding; sequences stand for … in GC…GCGATTGACAGCGTAGAATGAAGG).
Summary of the method: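 Custom Agilent 4×180K protein-binding microarrays carried double-stranded probes. Their 34-nt variable regions held direct-repeat seeds, single-nucleotide variants, half-site ablations and random human genomic background sequences. Arrays were incubated 1 h with ligand-free nuclear receptor dimers in PBS pH 7.4, 2% milk, 0.02% Triton X-100, 1 mM DTT, 0.2 mg/mL BSA and 0.4 mg/ml salmon testes DNA. Antibodies against each partner (one per run) detected binding, and scanned fluorescence was regression-normalized. Binding z-scores use random background probes as reference.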

Row | Sequence | PBM binding z-score
1 | ATATGTAGGTTACATCCGGGTCATTTAGGCTATG | 2.64
2 | CGTAGCAGGCCAGGGTCACTCAAGCATTTCGCTT | -0.228
3 | CCAGACAGGTGAGAAAGTAACTCAGCCTCGATTA | -0.427
4 | ACTATTAGTTGACTTAGAGCAACCGATACGACGC | 0.379
5 | GGAACGAGGGCAAGTTGATATCAGAGTTTGATGG | 0.0363
6 | ACTATTAGCTGACTTAGGGCAACCGATACGACGC | -0.102
7 | TAGCCTAGGTCATTGGGCCAGCATAGTACGCATC | 0.617
8 | CCTATTAGTTGCCCATAAGGGCAACCGAAGCTCG | -0.263
9 | GCTGCTAGGTCAGGTTGGTTAGCTAACGGGTACG | -0.629
10 | TTACCAAGGTAAGCTGAGGTCGTTGATCCAACTC | -0.421
11 | TCTGCTAGGTCATTTGGTCAGCTAACGAGCTGCC | 1.64
12 | TAGCCTAGGTCATTCAGAGGCCAGTATAGAAAGC | 0.542
13 | CTCGAAAGGTCGGTTTAGGTGAGTATACGGATAA | -0.0408
14 | ACTATTAATTGACTTAGGGCAACCGATACGACGC | 0.559
15 | CGCACTAGGTCAGAACAGGACAGTGAAGGATGAT | 1.63
16 | CCTTACGCGTCACTCCAGGTTATAGCATCGGAGT | -0.223
17 | GCTATTCGTTGAAAGGGCAACCGAATGATTCTCG | 0.831
18 | TCGAGTAGGCTACCAATGGGGCATTCAGCTTTCT | 1.19
19 | GATACAGGATCAAGGCCAGAGTACGCGTATTGAT | 0.0722
20 | GCTGCTAGCTCAGGTTGGTCAGCTAACGGGTACG | -1.04
21 | TCATATAGGTAACGGTGAAAGTCGAACGATATGA | 3.34
22 | TCAGACAGGTGAAGGTAAGTCAGGTACGCAGTCG | 4.06
